Structures are written as SMILES. Inconclusive results are not listed. Where a call stands in place of a potency, no number is given. A number with no mark means an inactive call. The source made the active and inactive calls. Calls follow the shape of the dose curve; as a rule, active = well fitted inhibition curve with a large enough effect; inconclusive = small, poorly fitted or top-dose-only effect; inactive = flat fitted curve, though single readings scatter. Square brackets hold non-standard residues; d marks the D form. Peptide text beside a SMILES is read from it. ξ: configuration not given here. ξPhe(βξ-Me) = CC(c1ccccc1)C(N)C(=O)O; GABA = NCCCC(=O)O

The assay has as its target Aldehyde dehydrogenase, mitochondrial (Homo sapiens) (UniProt P05091). The experiment in a line: qHTS for Inhibitors of the Aldehyde Dehydrogenase Family (ALDH2) Primary screen (AID 2061308). Also: nearly all actives have a fitted effect of over 55% in size. The settings on record: ALDH2 enzyme inhibition qHTS, 1536-well; series mostly up to 56 µM. (qHTS replaces the single test concentration by a dilution series.)
Turning to `C=C1CC2[C@@]3(C)C=CC(=O)C(C)(C)C3=C(O)C(=O)[C@@]2(C)C2(C(=O)OC)C(=O)C(C)OC(=O)[C@@]12C` (some centres undefined), the Potency entry was “inactive”. For `CCCCC(=O)N(Cc1ccc(-c2ccccc2-c2nn[nH]n2)cc1)C(C(=O)O)C(C)C` (centres undefined), the Potency entry was “inactive”. Turning to `COc1cc(C2Oc3c(OC)cc(CCCO)cc3C2CO)ccc1O[C@H]1O[C@H](C)[C@@H](O)[C@H](O)[C@@H]1O` (some centres undefined), the Potency entry was “inactive”. Take `COC(=O)[C@@H](NC(=O)[C@H](CC(C)C)NC(=O)N(Cc1ccccc1)C[C@@H](O)[C@H](Cc1ccccc1)NC(=O)OC(C)(C)C)C(C)C`: the activity change, negative = inhibition was -10% [at 11.2 µM]. For `O=C(/C=C/c1ccc(O)cc1)OC1[C@H](O)CC(O)(C(=O)O)C[C@H]1O` (some centres undefined), the Potency result is “inactive”.

On to `C=C1C(O)C(OC(=O)c2ccccc2)C2C(C)(C(=O)O)CCCC2(C)C1CC/C(C)=C\CO` (centres undefined), for which the Potency result was “inactive”. For the molecule `CC(C)C(NC(=O)c1ccc(O)cc1)C(=O)N1CCCC1C(=O)Nc1c(O)cccc1C(=O)O` (centres undefined), the Potency entry is “inactive”.

As to `CC/C=C\[C@H](O)[C@H](O)C1=C(C)C(=O)[C@]2(O1)C(=O)N[C@@](OC)(C(=O)c1ccccc1)[C@@H]2O`, the Potency result is “inactive”.

Consider `C[C@H]1CCN2C[C@]34C[C@@]5(C(=O)Nc6c5ccc5c6OC=CC(C)(C)O5)C(C)(C)C3C[C@]12C(=O)N4C` (some centres undefined), for which the Potency result was “inactive”. As for `CC1OC(O[C@@H]2[C@@H](O)[C@H](OC(=O)[C@]34CCC(C)(C)C[C@H]3C3=CCC5[C@@]6(C)CC[C@H](O[C@@H]7O[C@H](C(=O)O)[C@@H](O)[C@H](O[C@@H]8OC[C@@H](O)[C@H](O)[C@H]8O)[C@H]7O[C@@H]7O[C@H](CO)[C@H](O)[C@H](O)[C@H]7O)[C@@](C)(C=O)C6CC[C@@]5(C)[C@]3(C)C[C@H]4O)O[C@H](C)[C@@H]2OC2OC(C)C(OC3OCC(O)C(O)C3O)C(O)C2O)C(O)C(O)C1O` (some centres undefined), the activity change, negative = inhibition is 9.81% [at 11.2 µM]. `CC(=O)OCC1=C[C@@H]2OC(=O)C3=CO[C@@H](O[C@@H]4O[C@H](CO)[C@@H](O)[C@H](O)[C@H]4O)[C@H]1[C@@H]32`: the Potency entry is “inactive”. On the same count and under the same terms, the same measure for `CC1CC(=O)C2=C(O1)OC1(C)CCC3C(C)(C)C=CC(=O)C3(C)C1C2` (centres undefined): “inactive”. On the same count and under the same terms, under `O[C@@](Cc1ncc(CC2(C(F)(F)F)CC2)[nH]1)(c1ccc(-n2cccn2)cc1)C(F)(F)F` stands “inactive”; under `C=C1C(=O)O[C@H]2[C@H]1[C@@H](OC(=O)C(C)CO)C[C@@]1(C)[C@H](O)CCC(=O)[C@H]21` (some centres undefined), “inactive”; under `CC(C)C[C@H](CC(=O)NO)C(=O)N[C@@H](Cc1ccc2ccccc2c1)C(=O)N[C@@H](C)C(=O)NCCN`, “inactive”.

For `Cc1ccc(C)c(NC(=O)[C@@H]2CCCN2S(=O)(=O)c2cccc3cccnc23)c1`, the Potency result is “inactive”. As to `CC1OC(OCC2OC(OC3CCC4(C)C(CCC5(C)C4CC=C4C6CC(C)(C)CCC6(C(=O)OC6OC(CO)C(O)C(O)C6O)CCC45C)C3(C)CO)C(O)C(O)C2O)C(O)C(O)C1O` (centres undefined), the Potency entry is “inactive”.

Regarding `CCNC(=O)C1OC(n2cnc3c(N)nc(NCCc4ccc(CCC(=O)O)cc4)nc32)C(O)C1O` (centres undefined), the Potency result is “inactive”. As for `COc1cccc(-c2cn(-c3ccc(CCN4CCC(O)CC4)cc3)c3ncnc(N)c23)c1`, the Potency entry is “inactive”. The same measure, in the same setting: the same measure for `NCCCNc1ccc(Nc2nccc(Nc3cc(C4CC4)[nH]n3)n2)cc1`: “inactive”; for `CC1CCCC(O)CCC/C=C/c2cc(OS(=O)(=O)O)cc(O)c2C(=O)O1` (centres undefined): “inactive”.

As for `COc1cc2c(cc1OC)CN(C(=O)[C@@H](NCc1ccncc1)C(C)(C)C)CC2`, the Potency entry was “inactive”. On the same count and under the same terms, the same measure for `C=CC1C(O[C@@H]2O[C@H](CO)[C@@H](O)[C@H](O)[C@H]2O)OC=C(C(=O)OC)C1Cc1nccc2c1[nH]c1ccccc12` (some centres undefined): “inactive”. Still for that read-out and setting: under `C[C@H](NC(c1cccc2[nH]c(=O)c(=O)[nH]c12)P(=O)(O)O)c1ccc(Br)cc1` (some centres undefined) stands “inactive”. `COc1ccc(CNC(=O)c2sc3nc(C)cc(C)c3c2N)cc1`: the Potency entry was “inactive”.

Consider `O=C(O)/C=C/c1ccc2occc2c1O[C@@H]1O[C@H](CO)[C@@H](O)[C@H](O)[C@H]1O`, for which the Potency result is “inactive”. On to `C=C[C@H]1[C@H](O[C@@H]2O[C@H](CO)[C@@H](O)[C@H](O)[C@H]2O)OC=C(C(=O)OC)[C@H]1C[C@@H]1N[C@H](C(=O)O)Cc2c1[nH]c1ccccc21`, for which the Potency result is “inactive”.

As for `CC(=O)N1CCN(C(=O)Cc2ccc(Nc3ncc(F)c(Nc4ccc(C(=O)Nc5ccccc5Cl)cc4)n3)cc2)CC1`, the Potency entry was “inactive”. Still for that read-out and setting: under `CC(C)=CCC[C@](C)(O)[C@H]1CC[C@]2(C)[C@@H]1[C@H](O)CC1[C@@]3(C)CC[C@H](O)C(C)(C)C3[C@@H](O[C@@H]3O[C@H](CO)[C@@H](O)[C@H](O)[C@H]3O[C@@H]3OC[C@@H](O)[C@H](O)[C@H]3O)C[C@]12C` (some centres undefined) stands “inactive”; under `C=C1Cc2c(Cl)cc3[nH]c4c5c3c2[C@@]2(O)[C@@H]1C[C@@H]2C(C)(C)O[C@H]5C1CC[C@@]2(O)[C@@]35O[C@@H]3[C@H]3OC(C)(C)[C@H]3O[C@H]5CC[C@]2(C)[C@@]41C` (some centres undefined), “inactive”. Same read-out and setting: the same measure for `CC1=CC2(O)/C=C/C(C)(O)CC(O)/C=C/C(=O)OC23C(=O)NC(CC(C)C)C3C1C` (centres undefined): “inactive”; for `C/C(=C\CCC(C)(C)O)CCO[C@@H]1O[C@H](CO[C@@H]2O[C@@H](C)[C@H](O)[C@@H](O)[C@H]2O)[C@@H](O)[C@H](O)[C@H]1O`: “inactive”; for `CC(C)=CCc1c(O)cc2oc3cc(C)cc(O)c3c2c1C`: “inactive”. On the same count and under the same terms, the same measure for `O=C(OCC12OC1C=CC(OC(=O)c1ccccc1)C2O)c1ccccc1` (centres undefined): “inactive”; for `C[C@@H]1O[C@@H](O[C@H]2[C@@H]3C=CO[C@@H](O[C@@H]4O[C@H](CO)[C@@H](O)[C@H](O)[C@H]4O)[C@@H]3[C@@]3(CO)O[C@@H]23)[C@H](O)[C@H](OC(=O)/C=C/c2ccccc2)[C@H]1O`: “inactive”.

For `C[C@@H]1O[C@@H](O[C@H]2[C@H](OC(=O)[C@]34CCC(C)(C)C[C@H]3C3=CCC5[C@@]6(C)CC[C@H](O[C@@H]7O[C@H](CO[C@@H]8OC[C@H](O)[C@H](O)[C@H]8O)[C@@H](O)[C@H](O)[C@H]7O)C(C)(C)C6CC[C@@]5(C)[C@]3(C)C[C@H]4O)OC[C@@H](O)[C@@H]2O)[C@H](O)[C@H](O[C@@H]2OC[C@](O)(CO)[C@H]2O)[C@H]1O[C@@H]1OC[C@H](O)[C@H](O[C@@H]2OC[C@@H](O)[C@H](O)[C@H]2O)[C@H]1O` (some centres undefined), the activity change, negative = inhibition was 7.19% [at 11.2 µM]. In the case of `CC(C)=CCC(O)/C(C)=C/CO[C@@H]1O[C@H](CO)[C@@H](O)[C@H](O)[C@H]1O` (some centres undefined), the Potency result is “inactive”.

Turning to `CC(C)CC1NC(=O)C(C(C)c2ccccc2)NC(=O)C(C(C)C)NC(=O)C(C)NC(=O)CCCNC(=O)C(Cc2c[nH]c3ccccc23)NC(=O)C(C)NC1=O` (stereo not drawn) (cyclo([GABA]AV[ξPhe(βξ-Me)]LAW); configuration not given here), the Potency result was “inactive”.

Take `C=C1/C(=C/C=C2\CCC[C@]3(C)[C@@H]([C@H](C)CC[C@@H](O)C(C)(C)O)CC[C@@H]23)C[C@@H](O)C[C@@H]1O`: the Potency result is “inactive”.

For the origin of these results see PubChem BioAssay (NCATS).
